# FBPA coupling cs: counter-screen for Giardia aldolase inhibitors: coupling enzyme system | hit rate 0.67% among 290,000 | activity change, negative = inhibition, % at 58.2 µM, hits read low | coupling enzyme system counterscreen, AmpLite Red fluorescence; in the data active = activity change below about -30%
#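 Counterscreen lacking aldolase: glyceraldehyde-3-phosphate coupling-enzyme reagent preincubated 10 min at RT with compound (at 57.5 uM final), then substrate/coupling system with AmpLite Red added; fluorescence read at 525/598 nm after 20 min RT.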
# EPAC1 ag: agonists of human EPAC1; O95398; EPAC1 agonist qHTS, biochemical assay; response scale: 100% = response to 6.5 mM cAMP; Potency, µM (top dose mostly 154 µM), usual class: activators; hit rate 0.073% among 360,000; AID 720707; also: nearly all actives have a fitted effect of over 60% in size
#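 Fluorescent GDP-exchange assay: 100 nM EPAC1 with 250 nM Rap1B preloaded with BODIPY-GDP and 50 uM GDP; compounds tested as concentration series, 5 min at room temperature, then read every 5 min for 30 min (ex 480/em 540 nm); normalized to 6.5 mM cAMP.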
# EPAC2 agonist: activates human EPAC2 exchange factor | Q8WZA2 | EPAC2 activation, biochemical qHTS; response scale: 100% = 6.5 mM cAMP response | Potency, µM (titrated, usually from 154 µM), most hits filed as activators | hit rate 0.079% among 360,000 | AID 720711; also: nearly all actives have a fitted effect of over 50% in size
#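 Fluorescence exchange assay: 100 nM EPAC2 with 250 nM RAP1B-BODIPY-GDP and 50 uM GDP; compounds tested as a concentration-titration series (qHTS). Loss of Rap1-bound BODIPY-GDP fluorescence read at 480/540 nm; data normalized to 6.5 mM cAMP.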
# EPAC1 antagonist: antagonists of human EPAC1. O95398. Potency, µM (highest dose often 115 µM), hits mostly inhibitors. EPAC1 GEF assay, Rap1b-BODIPY-GDP exchange fluorescence. hit rate 0.14% among 360,000; also: nearly all actives have a fitted effect of over 50% in size
# USP1 inh: inhibitors of human USP1/UAF1 deubiquitinase. Potency, µM (doses to about 57.1 µM), most hits filed as inhibitors. recombinant USP1/UAF1, Ub-Rhodamine cleavage fluorescence. hit rate 0.23% among 390,000. O94782. AID 743255; also: nearly all actives have a fitted effect of over 60% in size
#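 USP1/UAF1 complex at 1 nM was preincubated with compound for 15 min at room temperature, then Ub-Rho substrate (150nM final) was added. Fluorescence (480/540 nm) was read kinetically, 6 reads every 60 seconds.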
# EPAC2 antagonist: EPAC2 (human) antagonism. Potency, µM (doses to about 114 µM), hits mostly inhibitors. hit rate 0.18% among 360,000. Q8WZA2. AID 720708. EPAC2 GEF exchange of Rap1B-BODIPY-GDP, fluorescence; also: nearly all actives have a fitted effect of over 45% in size
# Hits are given with their value; n = inactive; u = inconclusive; x = no result given. In the library only some 0.87% were active in any assay of this set; here they are far more common. Unless noted, calls follow the shape of the dose curve; as a rule, active = well fitted curve in the direction sought with a large enough effect; inconclusive = small, poorly fitted or top-dose-only effect, or another doubt; inactive = no such curve, though single readings can be large; an effect the other way counts as inactive or inconclusive.
SMILES,FBPA coupling cs,EPAC1 ag,EPAC2 agonist,EPAC1 antagonist,USP1 inh,EPAC2 antagonist
CC(C)N1CCN(c2ccc(O)cc2)CC1,-51,n,n,n,n,n
O=C1c2ccccc2C(=O)c2ccccc21,n,x,x,x,x,x
CCOC(=O)Cn1cc([N+](=O)[O-])nc1[N+](=O)[O-],-39,n,n,n,n,n
CC(=O)OC1C(O)C(C)OC(OC2C(OC(=O)C3CCC4C(C3)OC3(CC(OC(=O)/C=C/c5ccccc5)C(C)CO3)C43CO3)OC(C)C(O)C2OC(C)=O)C1O (stereo not given),x,n,n,n,n,n
O=C(OC1CCN(CCCl)CC1)C(c1ccccc1)c1ccccc1,x,n,n,n,n,13µM
N#C/C(=C\c1ccc(O)c(O)c1)C(N)=S,-64,x,x,x,x,x
CCOc1cccc(N2C(=O)/C(=C/c3ccco3)C(=O)NC2=S)c1,n,n,n,u,n,n
Oc1c(Cl)c(Cl)c(Cl)c(Cl)c1Cl,n,n,n,n,n,10µM
CN1CC[C@]2(C)c3cc(O)ccc3N(C)[C@@H]12,-69,x,x,x,x,x
OC(CNCCc1c[nH]c2ccccc12)c1ccccc1 (stereo not given),n,n,n,n,n,n
CCOC(=O)c1c(/N=C/C2C(=O)NC(=O)NC2=O)sc2c1CCC2,n,n,n,n,n,n
C[C@@H]1CN([C@H](C)CO)C(=O)CCCn2cc(nn2)CO[C@H]1CN(C)C(=O)Oc1ccc2ccccc2c1,x,n,n,n,n,n
CCOC(=O)Cn1cc(C(=O)c2ccccc2F)c2ccccc21,n,n,n,n,n,n
C[C@@H]1O[C@@H](O[C@H]2CC[C@@H](O[C@H]3[C@H](O)C[C@H](c4ccc5c(c4O)C(=O)C4=C(C5=O)[C@@]5(O)C(=O)C[C@](C)(O[C@H]6CC[C@H](O[C@H]7C=CC(=O)[C@H](C)O7)[C@H](C)O6)C[C@@]5(O)C=C4)O[C@@H]3C)O[C@H]2C)C=CC1=O,-74,x,x,x,x,x
COc1cc2c(cc1O)[C@H]1Cc3ccc(OC)c(O)c3CN1CC2,-38,x,x,x,x,x
O=C1C=Cc2ccccc2C1=O,-82,x,x,x,x,x
O=C(Nc1ccon1)c1cccn(Cc2cccc(Cl)c2)c1=O,x,x,x,x,n,x
Cc1ccccc1N1C(=O)NC(=O)/C(=C\c2ccc3c(c2)CCCN3Cc2ccccc2)C1=O,n,n,n,35µM,u,n
COc1ccc(CC2c3cc(OC)c(OC)cc3CCN2C)cc1O (stereo not given),n,n,n,n,n,n
COC(=O)[C@@]1(C#N)[C@@H]2C=CC(C(C)=O)=CN2[C@@H](C(N)=O)[C@@H]1c1ccc(F)cc1,n,n,u,n,28µM,n
COC1C(C)OC(OC2CC(C)(O)Cc3cc4c(c(O)c32)C(=O)c2c(O)cc3c(c2C4=O)OC2OC3(C)C(O)C(N(C)C)C2O)C(OC)C1(C)OC (stereo not given),x,100µM,n,n,u,n
CCOC(=O)[C@]1(C#N)[C@@H]2C=CC(C(N)=O)=CN2[C@@H](C(N)=O)[C@@H]1c1ccc(F)cc1,n,n,n,n,u,n
CCOC(=O)c1cc(CC)sc1/N=C/c1c(O)[nH]c(=S)[nH]c1=O,-88,n,63µM,n,u,n
CN1C(=O)COc2c(C(=O)N[C@@H]3CN4CCC3CC4)cc(Cl)cc21,n,x,x,x,x,x
COc1cc(C(c2c(C)[nH]n(-c3ccccc3)c2=O)c2c(C)[nH]n(-c3ccccc3)c2=O)cc(OC)c1OC,n,n,n,n,u,n
CCOC(=O)c1cc(CC)sc1/N=C/C1C(=O)NC(=S)NC1=O,-39,n,89µM,n,u,n
Cc1[nH]n(-c2ccccc2)c(=O)c1C(c1cccc([N+](=O)[O-])c1O)c1c(C)[nH]n(-c2ccccc2)c1=O,n,n,n,56µM,n,n
CN1CCCN(C(=O)COc2ccc(F)cc2Cl)CC1,x,n,n,n,n,n
O=C1NC(=S)N(c2ccccc2)C(=O)/C1=C/c1ccco1,n,n,n,20µM,u,n
